Source: PubChem BioAssay (NCI)
About 79,000 compounds went through this panel and 15% of them were active in at least one assay; those are over-represented in the sample as a whole. Calls of active or inactive are those of the source. Cut-off read from the data, not from the text of the source: active = growth inhibition above about 70%; inactive = the rest.

Columns and labels:
[1] = NCI Yeast Anticancer Drug Screen. Data for the rad52 strain (AID 147);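 note: 0% = growth of vehicle-treated control cultures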; conditions: S. cerevisiae rad52 mutant growth inhibition, stronger effect = higher value
Outline: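 Measured: yeast growth inhibition. System: strain with a defined DNA damage repair alteration. Reference: vehicle-treated control cultures.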

[2] = NCI Yeast Anticancer Drug Screen. Data for the wt1 strain (AID 149);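 note: 0% = growth of vehicle-treated wt1 cultures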; conditions: S. cerevisiae wt1 strain (SPY 50644) growth inhibition, stronger effect = higher value
Outline: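 The wt1 strain was treated with compounds, and growth was compared with vehicle-treated cultures to give inhibition.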

[3] = NCI Yeast Anticancer Drug Screen. Data for the rad50EPP+ strain (AID 151);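 note: 0% = growth of vehicle-treated control cultures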; conditions: S. cerevisiae rad50 mutant strain, stronger effect = higher value
Outline: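 One strain with a rad50 alteration (rad50EPP+) was compound-treated, its growth then compared to that of vehicle controls.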

[4] = NCI Yeast Anticancer Drug Screen. Data for the mgt1 strain (AID 153); conditions: S. cerevisiae mgt1 mutant growth inhibition, stronger effect = higher value
Outline: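 After exposure of the mgt1 yeast mutant to compound, growth was measured and reported as inhibition compared with vehicle controls.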

[5] = NCI Yeast Anticancer Drug Screen. Data for the rad50 strain (AID 155);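 note: 0% = growth of vehicle-only cultures of the same strain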; conditions: S. cerevisiae rad50 strain growth inhibition, stronger effect = higher value
Outline: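 Cells are treated with compound, grown, and their growth is then scored against vehicle-only cultures of the same repair-deficient yeast strain.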

[6] = NCI Yeast Anticancer Drug Screen. Data for the mec2-1 strain (AID 157); conditions: S. cerevisiae mec2-1 strain, stronger effect = higher value
Outline: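 Test agents were screened against the mec2-1 yeast strain, with defined DNA repair or cell cycle alteration. Growth was scored as inhibition against vehicle-only controls.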

[7] = NCI Yeast Anticancer Drug Screen. Data for the rad14 strain (AID 159);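 note: 0% = growth of vehicle-treated control cultures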; conditions: S. cerevisiae rad14 strain growth inhibition, stronger effect = higher value
Outline: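 Readout: yeast growth inhibition, referenced to vehicle-only cultures. Strain bears a defined alteration in DNA damage repair.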

[8] = NCI Yeast Anticancer Drug Screen. Data for the sgs1 mgt1 strain (AID 161);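 note: 0% = growth of cultures given vehicle only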; conditions: S. cerevisiae sgs1 mgt1 strain, stronger effect = higher value
Outline: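 Read-out: growth inhibition vs vehicle controls. Cells: mutant yeast strain deficient in DNA damage repair.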

[9] = NCI Yeast Anticancer Drug Screen. Data for the CLN2oe strain (AID 163);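 note: 0% = growth of vehicle-only control cultures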; conditions: S. cerevisiae CLN2oe strain, stronger effect = higher value
Outline: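 Here, growth inhibition in a cell-cycle-altered yeast strain after compound exposure was quantified against vehicle control growth.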

[10] = NCI Yeast Anticancer Drug Screen. Data for the cln2 rad14 strain (AID 165);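 note: 0% = growth equal to vehicle treated cultures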; conditions: S. cerevisiae cln2 rad14 strain, stronger effect = higher value
Outline: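 Growth of compound-exposed yeast (cln2 rad14 genotype) measured and expressed as inhibition relative to vehicle.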

[11] = NCI Yeast Anticancer Drug Screen. Data for the bub3 strain (AID 167); conditions: S. cerevisiae bub3 mutant strain, stronger effect = higher value
Outline: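 Part of a panel of yeast mutants defective in DNA damage repair or cell cycle regulation. Each strain is grown with compound, and inhibition is calculated relative to solvent-treated cultures.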

[12] = NCI Yeast Anticancer Drug Screen. Data for the wt2 strain (AID 169);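 note: 0% = growth of vehicle-treated yeast cultures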; conditions: S. cerevisiae wt2 strain growth inhibition, stronger effect = higher value
Outline: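 Genetically defined yeast strains from a DNA-repair/cell-cycle panel were used. Compound-exposed yeast growth was measured, and the inhibition was calculated relative to vehicle treatment.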

[13] = NCI Yeast Anticancer Drug Screen. Data for the mlh1 strain (AID 171);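 note: 0% = growth of vehicle-treated control cultures of the same strain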; conditions: S. cerevisiae mlh1 strain growth inhibition, stronger effect = higher value
Outline: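 Here the genetically defined yeast mutant is grown with each compound, and the extent to which its growth falls below that of vehicle-exposed cells is reported.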

[14] = NCI Yeast Anticancer Drug Screen. Data for the sgs1 strain (AID 173);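 note: 0% = growth of vehicle-only control cultures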; conditions: S. cerevisiae sgs1 mutant, stronger effect = higher value
Outline: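 Relative growth inhibition, referenced to vehicle, was determined in a yeast strain with a defined alteration affecting DNA damage repair or cell cycle control after compound exposure.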

[15] = NCI Yeast Anticancer Drug Screen. Data for the mlh1 rad18 strain (AID 175); conditions: S. cerevisiae mlh1 rad18 strain growth inhibition, stronger effect = higher value
Outline: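 In this whole-cell yeast screen, a strain with altered DNA damage repair is challenged with compound, and its growth is measured against matched vehicle-treated controls.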

[16] = NCI Yeast Anticancer Drug Screen. Data for the rad18 strain (AID 177); conditions: S. cerevisiae rad18 mutant growth inhibition, stronger effect = higher value
Outline: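 Screen uses a yeast strain with a defined lesion in DNA damage repair; compound effect is read as loss of growth compared to untreated vehicle cultures.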

[17] = at 5.0 µM (retest, dose inferred, filed as 0.5)
[18] = at 50.0 µM (retest, dose inferred, filed as 5.0)

Measured: growth inhibition

NC(N)=NS(=O)(=O)c1ccc(Nc2c3ccccc3nc3c(C(=O)NCCO)cccc23)cc1
inactive: [1]; at 1.2 µM 1% | [1]; at 3.7 µM 3% | [1]; at 11.0 µM 4% | [1]; at 33.0 µM 17% | [2]; at 1.2 µM 1% | [2]; at 3.7 µM 1% | [2]; at 11.0 µM 2% | [2]; at 33.0 µM -1% | [2]; at 100.0 µM 5% | [3]; at 1.2 µM -1% | [3]; at 3.7 µM -5% | [3]; at 11.0 µM -5% | [3]; at 33.0 µM 5% | [3]; at 100.0 µM 37% | [4]; at 1.2 µM -1% | [4]; at 3.7 µM -4% | [4]; at 11.0 µM -3% | [4]; at 33.0 µM 12% | [4]; at 100.0 µM 38% | [5]; at 1.2 µM 0% | [5]; at 3.7 µM 0% | [5]; [17] -11% | [5]; at 11.0 µM 3% | [5]; at 33.0 µM 16% | [5]; at 50.0 µM 69.4% | [6]; at 1.2 µM -3% | [6]; at 3.7 µM 0% | [6]; [17] -4% | [6]; at 11.0 µM -2% | [6]; at 33.0 µM 1% | [6]; [18] -2% | [6]; at 50.0 µM -21.9% | [6]; at 100.0 µM 33% | [7]; at 1.2 µM 0% | [7]; at 3.7 µM -1% | [7]; at 11.0 µM -2% | [7]; at 33.0 µM 2% | [7]; at 100.0 µM 17% | [8]; [17] 2% | [8]; [18] 20% | [8]; at 50.0 µM 20.4% | [9]; at 1.2 µM 2% | [9]; at 3.7 µM 0% | [9]; at 11.0 µM 4% | [9]; at 33.0 µM -6% | [9]; at 100.0 µM 11% | [10]; [17] 16% | [10]; [18] 17% | [10]; at 50.0 µM -5.1% | [11]; at 1.2 µM -4% | [11]; at 3.7 µM -1% | [11]; [17] -12% | [11]; at 11.0 µM -4% | [11]; at 33.0 µM -4% | [11]; [18] 33% | [11]; at 50.0 µM -1.35% | [11]; at 100.0 µM 7% | [12]; at 1.2 µM 0% | [12]; at 3.7 µM 0% | [12]; at 11.0 µM 1% | [12]; at 33.0 µM 0% | [12]; at 100.0 µM 20% | [13]; at 1.2 µM -2% | [13]; at 3.7 µM 0% | [13]; at 11.0 µM 1% | [13]; at 33.0 µM 1% | [13]; at 100.0 µM 48% | [14]; at 1.2 µM -1% | [14]; at 3.7 µM 0% | [14]; at 11.0 µM 0% | [14]; at 33.0 µM 5% | [14]; at 100.0 µM 43% | [15]; [17] -1% | [15]; [18] 40% | [15]; at 50.0 µM 46% | [16]; at 1.2 µM -1% | [16]; at 3.7 µM 0% | [16]; at 11.0 µM 9% | [16]; at 33.0 µM 7%
active: [1]; at 100.0 µM 82% | [5]; [18] 73% | [5]; at 100.0 µM 73% | [16]; at 100.0 µM 77%

CNC(=O)OCc1c(COC(=O)NC)c(-c2ccc(Cl)c(Cl)c2)n2c1SCC2
inactive: [1]; at 1.2 µM 0% | [1]; at 3.7 µM 0% | [1]; at 11.0 µM 3% | [1]; at 33.0 µM 14% | [2]; at 1.2 µM -1% | [2]; at 3.7 µM 0% | [2]; at 11.0 µM -1% | [2]; at 33.0 µM -3% | [2]; at 100.0 µM 6% | [3]; at 1.2 µM -3% | [3]; at 3.7 µM -3% | [3]; at 11.0 µM -3% | [3]; at 33.0 µM -3% | [3]; at 100.0 µM 4% | [4]; at 1.2 µM -4% | [4]; at 3.7 µM -1% | [4]; at 11.0 µM -1% | [4]; at 33.0 µM -3% | [4]; at 100.0 µM 12% | [5]; at 1.2 µM -1% | [5]; at 3.7 µM -3% | [5]; [17] -17% | [5]; at 11.0 µM -3% | [5]; at 33.0 µM 4% | [5]; [18] 35% | [5]; at 50.0 µM 65.7% | [6]; at 1.2 µM -2% | [6]; at 3.7 µM -4% | [6]; [17] 0% | [6]; at 11.0 µM -3% | [6]; at 33.0 µM -4% | [6]; [18] 18% | [6]; at 50.0 µM 27.3% | [6]; at 100.0 µM 38% | [7]; at 1.2 µM 0% | [7]; at 3.7 µM 2% | [7]; at 11.0 µM 4% | [7]; at 33.0 µM 18% | [8]; [17] -5% | [8]; [18] 32% | [8]; at 50.0 µM 39.4% | [9]; at 1.2 µM -1% | [9]; at 3.7 µM -6% | [9]; at 11.0 µM -6% | [9]; at 33.0 µM -5% | [9]; at 100.0 µM -1% | [10]; [17] -3% | [10]; [18] 23% | [10]; at 50.0 µM 25.1% | [11]; at 1.2 µM -2% | [11]; at 3.7 µM -5% | [11]; [17] 0% | [11]; at 11.0 µM -4% | [11]; at 33.0 µM -6% | [11]; [18] 9% | [11]; at 50.0 µM 4.3% | [11]; at 100.0 µM 20%
active: [1]; at 100.0 µM 76% | [5]; at 100.0 µM 76% | [7]; at 100.0 µM 85%
